Read-out in assay [1]: E-selectin (Homo sapiens) (UniProt P16581)
Description: BSK_SAg_Eselectin: BioMAP Diversity Plus: SAg Assay for Eselectin Biomarker Activity (AID 2283091). Particulars: primary human HUVEC with PBMC; actives raise or lower the signal. In a few lines: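 Cell-surface E-selectin is read by ELISA at 24 h in the SAg co-culture of HUVEC and PBMC. Curves are fitted in both directions relative to DMSO. Parallel SRB total-protein staining tracks overt toxicity.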

Read-out in assay [2]: Monokine induced gamma interferon (MIG), CXCL9 (gene 4283)
Description: BSK_SAg_MIG: BioMAP Diversity Plus: SAg Assay for Monokine induced gamma interferon (MIG) Biomarker Activity (AID 2283092). The following applies: primary human HUVEC with PBMC; actives raise or lower the signal. The essentials: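 Endothelial cells and PBMC were co-cultured, exposed to test chemicals, and sampled 24 h later. MIG was measured by ELISA, and responses were fitted in both directions relative to DMSO.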

Read-out in assay [3]: Interleukin-8 (IL8), CXCL8 (gene 3576)
Description: BSK_SAg_IL8: BioMAP Diversity Plus: SAg Assay for Interleukin-8 (IL8) Biomarker Activity (AID 2283094). The following applies: primary human HUVEC with PBMC; actives raise or lower the signal. In a few lines: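 Human umbilical vein endothelial cells co-cultured with peripheral blood mononuclear cells; IL-8 measured by ELISA 24 h after chemical dosing. Bidirectional concentration-response fitting used DMSO as negative control and activity baseline.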

Assay [4] is described as follows: BSK_SAg_Proliferation: Cell Proliferation Assessment in the BioMAP Diversity Plus: SAg Assay (AID 2283095).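 Note: relative cell number as total protein by SRB absorbance in sub-confluent culture.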 Particulars: primary human HUVEC with PBMC. The essentials: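 Human umbilical vein endothelial cells co-cultured with peripheral blood mononuclear cells; total protein measured by sulforhodamine B staining (0.1% SRB after 10% TCA fixation), absorbance at 560 nm, at 96 h. Bidirectional fit against DMSO baseline.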

A short description of assay [5]: BSK_SAg_SRB: Viability Assessment in the BioMAP Diversity Plus: SAg Assay (AID 2283096).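 Note: cells read one day after compound addition; hits may be either gain or loss of signal compared with DMSO.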 The following applies: primary human HUVEC with PBMC. In a few lines: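 Endothelial/PBMC primary human co-culture; compound 24 h; fix 10% TCA, stain 0.1% SRB, A560; protein content as cytotoxicity proxy; bidirectional curve fit, DMSO = baseline.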
The target of assay [6] is human CYP2A6, CYP2A6 (gene 1548) (UniProt P11509). Description: NVS_ADME_hCYP2A6: NovaScreen (NVS) CYP450-related Enzyme Activity (ADME) Assay for human CYP2A6 (AID 2283099; active = hit-call score of the fitted dose curve at least 0.9, where 1 is the maximum). The essentials:
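Compounds screened at 10 uM (duplicate) and, if active, titrated to a 20 uM top concentration against insect-cell-expressed CYP2A6. Loss of fluorescent product signal after 0.5 h, relative to acetonitrile baseline, indicates inhibition.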

Assay [7] can be described thus: BSK_SAg_PBMCCytotoxicity: PBMC Cytotoxicity Assessment in the BioMAP Diversity Plus: SAg Assay (AID 2283093).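 For AC50: PBMC superantigen activated with SEB plus TSST-1 one hour after compound addition.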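 Note: PBMC viability measured as Alamar Blue reduction fluorescence at 546/580 nm; fitted both ways against DMSO so a hit may be loss or gain of signal.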 Particulars: primary human HUVEC with PBMC. In a few lines: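 Human umbilical vein endothelial cells co-cultured with PBMC; PBMC (75,000/well) pre-treated with compound 1 h, then activated with SEB and TSST-1 (20 ng/mL final each) for 90 h. Alamar Blue added 6 h, fluorescence 546/580 nm; bidirectional fit versus DMSO.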

The target in assay [8] is Cytochrome P450 3A4 (Homo sapiens) (UniProt P08684). Description: NVS_ADME_hCYP3A4: NovaScreen (NVS) CYP450-related Enzyme Activity (ADME) Assay for human CYP3A4 (AID 2283110; active = hit-call score of the fitted dose curve at least 0.9, where 1 is the maximum). The essentials: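 Cell-free assay using insect-cell-expressed human CYP3A4 with a fluorogenic substrate; fluorescence intensity was read 0.33 hour after dosing. Loss of signal relative to acetonitrile vehicle indicated inhibition. Primary single-concentration screen at 10 uM, in duplicate, then concentration series.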
Cytochrome P450 3A4 (Homo sapiens), sequence (P08684 whole entry, looked up): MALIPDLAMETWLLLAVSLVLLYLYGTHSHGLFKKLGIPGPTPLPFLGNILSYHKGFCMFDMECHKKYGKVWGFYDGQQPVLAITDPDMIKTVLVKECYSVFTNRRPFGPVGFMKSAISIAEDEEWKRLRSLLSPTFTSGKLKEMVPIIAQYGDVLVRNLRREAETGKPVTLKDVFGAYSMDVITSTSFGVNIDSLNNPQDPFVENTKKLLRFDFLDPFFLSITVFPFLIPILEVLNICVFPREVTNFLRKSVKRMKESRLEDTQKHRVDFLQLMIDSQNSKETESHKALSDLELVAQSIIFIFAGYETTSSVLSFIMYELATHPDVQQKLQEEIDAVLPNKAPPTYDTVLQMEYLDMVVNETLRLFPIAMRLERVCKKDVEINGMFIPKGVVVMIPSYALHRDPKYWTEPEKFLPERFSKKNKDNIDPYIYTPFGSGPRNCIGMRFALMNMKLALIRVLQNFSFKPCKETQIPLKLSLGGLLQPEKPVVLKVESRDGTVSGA

Assay [9] concerns the target human CYP19A1, CYP19A1 (gene 1588) (UniProt P11511). Kind of assay: NVS_ADME_hCYP19A1: NovaScreen (NVS) CYP450-related Enzyme Activity (ADME) Assay for human CYP19A1 (AID 2283098; active = hit-call score of the fitted dose curve at least 0.9, where 1 is the maximum). In a few lines: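 Cell-free enzyme assay with recombinant protein and a specific fluorogenic substrate, read by fluorescence intensity 0.5 h after dosing. Primary screen ran in duplicate at 10 uM; actives were retested in concentration series. Loss of signal versus acetonitrile baseline.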

Assay [10] addresses Cytochrome P450 2C19 (Homo sapiens) (UniProt P33261). Description: NVS_ADME_hCYP2C19: NovaScreen (NVS) CYP450-related Enzyme Activity (ADME) Assay for human CYP2C19 (AID 2283113; active = hit-call score of the fitted dose curve at least 0.9, where 1 is the maximum;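 note: potency for inhibition seen as loss of fluorescent signal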). In a few lines:
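Compounds first screened in duplicate at 10 uM, then confirmed in concentration series. Insect-cell-expressed human CYP2C19 turned over a fluorogenic substrate, and fluorescence was read after 1 h. Inhibition taken as signal loss relative to acetonitrile.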

Assay [11] has as its target human CYP2C9, CYP2C9 (gene 1559) (UniProt P11712). Kind of assay: NVS_ADME_hCYP2C9: NovaScreen (NVS) CYP450-related Enzyme Activity (ADME) Assay for human CYP2C9 (AID 2283108; active = hit-call score of the fitted dose curve at least 0.9, where 1 is the maximum). In a few lines: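 Cell-free assay of recombinant human CYP2C9 produced in Sf9 cells, with enzyme activity read by fluorescence intensity 0.75 h after compound addition. Loss of signal versus an acetonitrile negative control indicates inhibition. Primary screen used 10 uM in duplicate; actives were retested in concentration series.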

The target in assay [12] is rat CYP2A2, Cyp2a2 (gene 24895) (UniProt P15149). Description: NVS_ADME_rCYP2A2: NovaScreen (NVS) CYP450-related Enzyme Activity (ADME) Assay for rat CYP2A2 (AID 2283116; active = hit-call score of the fitted dose curve at least 0.9, where 1 is the maximum). The essentials: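 Cell-free recombinant rat CYP2A2 activity with fluorogenic substrate, fluorescence read 0.2 h after dosing. Chemicals screened at 10 uM in duplicate, hits then run in concentration-response up to 20 uM; signal loss versus acetonitrile baseline.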
rat CYP2A2, Cyp2a2 (gene 24895), sequence (P15149 whole entry, looked up): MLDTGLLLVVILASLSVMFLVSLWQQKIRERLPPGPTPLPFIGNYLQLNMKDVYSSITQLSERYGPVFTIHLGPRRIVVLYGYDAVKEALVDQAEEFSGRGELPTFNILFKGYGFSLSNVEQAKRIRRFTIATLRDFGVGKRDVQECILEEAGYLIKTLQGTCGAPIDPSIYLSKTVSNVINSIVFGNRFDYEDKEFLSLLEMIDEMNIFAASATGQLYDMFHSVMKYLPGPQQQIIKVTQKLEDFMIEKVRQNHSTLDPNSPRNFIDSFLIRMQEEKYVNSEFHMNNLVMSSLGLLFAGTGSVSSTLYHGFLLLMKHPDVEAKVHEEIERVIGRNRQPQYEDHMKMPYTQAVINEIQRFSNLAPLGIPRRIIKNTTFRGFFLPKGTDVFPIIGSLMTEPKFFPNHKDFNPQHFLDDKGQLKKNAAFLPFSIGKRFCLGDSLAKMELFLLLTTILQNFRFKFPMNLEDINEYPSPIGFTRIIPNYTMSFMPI

Assay [13] concerns the target rat CYP2C11, Cyp2c11 (gene 29277) (UniProt P08683). Kind of assay: NVS_ADME_rCYP2C11: NovaScreen (NVS) CYP450-related Enzyme Activity (ADME) Assay for rat CYP2C11 (AID 2283118; active = hit-call score of the fitted dose curve at least 0.9, where 1 is the maximum). The essentials: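 Cell-free recombinant rat enzyme with fluorescent substrate; readout 0.33 h after dosing, loss of signal versus acetonitrile control. Initial duplicate single-point at 10 uM; actives rerun in concentration series.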

Assay [14] deals with human CYP1A1, CYP1A1 (gene 1543) (UniProt P04798). Kind of assay: NVS_ADME_hCYP1A1: NovaScreen (NVS) CYP450-related Enzyme Activity (ADME) Assay for human CYP1A1 (AID 2283100; active = hit-call score of the fitted dose curve at least 0.9, where 1 is the maximum). The essentials: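 Chemicals were first tested in duplicate at 10 uM, and those passing a 30% inhibition threshold were rerun as concentration series topping at 20 uM. Fluorescence read-out of recombinant enzyme turnover after 1 h, relative to acetonitrile.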
human CYP1A1, CYP1A1 (gene 1543), sequence (P04798 whole entry, looked up): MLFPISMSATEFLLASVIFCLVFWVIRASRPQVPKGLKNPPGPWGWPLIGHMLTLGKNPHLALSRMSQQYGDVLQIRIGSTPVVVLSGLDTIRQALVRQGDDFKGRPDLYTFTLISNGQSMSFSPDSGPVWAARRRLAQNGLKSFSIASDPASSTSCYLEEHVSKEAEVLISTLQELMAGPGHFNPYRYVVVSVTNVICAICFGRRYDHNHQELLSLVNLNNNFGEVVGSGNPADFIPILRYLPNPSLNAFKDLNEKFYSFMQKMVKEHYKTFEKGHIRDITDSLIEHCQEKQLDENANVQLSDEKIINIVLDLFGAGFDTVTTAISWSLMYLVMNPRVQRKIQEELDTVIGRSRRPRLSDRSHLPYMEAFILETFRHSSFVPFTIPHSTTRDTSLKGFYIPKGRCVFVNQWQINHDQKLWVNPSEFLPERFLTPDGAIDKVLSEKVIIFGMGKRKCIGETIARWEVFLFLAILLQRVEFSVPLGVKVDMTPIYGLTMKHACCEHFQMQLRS

For assay [15], the target named is human CYP1A2, CYP1A2 (gene 1544) (UniProt P05177). Kind of assay: NVS_ADME_hCYP1A2: NovaScreen (NVS) CYP450-related Enzyme Activity (ADME) Assay for human CYP1A2 (AID 2283102; active = hit-call score of the fitted dose curve at least 0.9, where 1 is the maximum;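 note: potency for inhibition since loss of fluorescence marks reduced CYP1A2 activity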). In a few lines:
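Enzyme activity of insect-cell-expressed human CYP1A2 measured by fluorescence 0.5 h after compound addition, relative to acetonitrile. Compounds first tested in duplicate at 10 uM, actives followed up in concentration series.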

“And” between values parts separate entries of the source, which are not always exact repeats. Equal entries are not always repeated. Inconclusive results are not listed. The source made the active and inactive calls. Rule for the calls, unless noted: active = hit-call score of the fitted dose curve at least 0.9, where 1 is the maximum; inactive = score below 0.9.

E-selectin (Homo sapiens), sequence (P16581 whole entry, looked up): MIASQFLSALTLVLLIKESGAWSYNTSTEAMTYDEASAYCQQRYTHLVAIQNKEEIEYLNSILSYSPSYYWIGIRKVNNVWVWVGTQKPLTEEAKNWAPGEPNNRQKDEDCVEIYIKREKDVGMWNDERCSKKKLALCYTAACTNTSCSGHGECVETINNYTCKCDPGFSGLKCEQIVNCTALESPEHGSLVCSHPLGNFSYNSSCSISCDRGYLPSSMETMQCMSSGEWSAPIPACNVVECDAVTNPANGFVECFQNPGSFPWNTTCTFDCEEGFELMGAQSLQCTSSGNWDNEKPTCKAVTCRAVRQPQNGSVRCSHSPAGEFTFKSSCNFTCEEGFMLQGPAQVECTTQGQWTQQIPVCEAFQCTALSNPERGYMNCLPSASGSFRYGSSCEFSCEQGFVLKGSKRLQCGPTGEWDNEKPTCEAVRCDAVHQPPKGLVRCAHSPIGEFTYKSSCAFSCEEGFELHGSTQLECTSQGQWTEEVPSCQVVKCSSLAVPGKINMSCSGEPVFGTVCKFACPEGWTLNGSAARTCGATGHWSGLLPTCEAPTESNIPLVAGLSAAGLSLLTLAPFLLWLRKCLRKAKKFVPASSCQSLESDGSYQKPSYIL
rat CYP2C11, Cyp2c11 (gene 29277), sequence (P08683 whole entry, looked up): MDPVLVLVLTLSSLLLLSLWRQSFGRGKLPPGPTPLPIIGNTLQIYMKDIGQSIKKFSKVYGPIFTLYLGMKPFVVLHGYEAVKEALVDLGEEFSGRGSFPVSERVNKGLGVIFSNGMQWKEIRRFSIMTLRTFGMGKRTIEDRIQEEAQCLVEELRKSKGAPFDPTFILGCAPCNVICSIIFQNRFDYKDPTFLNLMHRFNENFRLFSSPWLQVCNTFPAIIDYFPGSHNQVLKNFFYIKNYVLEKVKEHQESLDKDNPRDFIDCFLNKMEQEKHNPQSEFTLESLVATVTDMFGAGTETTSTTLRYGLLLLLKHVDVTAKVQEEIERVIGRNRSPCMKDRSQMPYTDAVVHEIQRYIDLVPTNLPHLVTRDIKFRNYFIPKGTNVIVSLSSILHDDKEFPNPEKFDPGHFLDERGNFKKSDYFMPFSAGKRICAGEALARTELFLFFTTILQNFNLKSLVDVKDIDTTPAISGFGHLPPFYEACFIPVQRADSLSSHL
human CYP1A2, CYP1A2 (gene 1544), sequence (P05177 whole entry, looked up): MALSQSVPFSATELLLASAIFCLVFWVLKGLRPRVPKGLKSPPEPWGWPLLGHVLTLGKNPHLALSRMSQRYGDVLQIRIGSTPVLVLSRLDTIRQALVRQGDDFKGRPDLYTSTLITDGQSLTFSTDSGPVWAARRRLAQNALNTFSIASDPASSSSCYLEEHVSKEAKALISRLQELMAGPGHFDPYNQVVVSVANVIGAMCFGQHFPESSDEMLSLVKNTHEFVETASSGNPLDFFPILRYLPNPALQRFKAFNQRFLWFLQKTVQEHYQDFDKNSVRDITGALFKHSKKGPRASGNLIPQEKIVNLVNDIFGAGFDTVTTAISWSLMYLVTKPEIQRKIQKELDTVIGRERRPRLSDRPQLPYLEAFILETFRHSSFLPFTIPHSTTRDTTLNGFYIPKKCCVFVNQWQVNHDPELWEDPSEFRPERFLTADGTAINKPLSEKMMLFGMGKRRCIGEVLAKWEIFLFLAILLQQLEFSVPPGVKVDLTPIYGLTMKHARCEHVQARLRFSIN
human CYP19A1, CYP19A1 (gene 1588), sequence (P11511 whole entry, looked up): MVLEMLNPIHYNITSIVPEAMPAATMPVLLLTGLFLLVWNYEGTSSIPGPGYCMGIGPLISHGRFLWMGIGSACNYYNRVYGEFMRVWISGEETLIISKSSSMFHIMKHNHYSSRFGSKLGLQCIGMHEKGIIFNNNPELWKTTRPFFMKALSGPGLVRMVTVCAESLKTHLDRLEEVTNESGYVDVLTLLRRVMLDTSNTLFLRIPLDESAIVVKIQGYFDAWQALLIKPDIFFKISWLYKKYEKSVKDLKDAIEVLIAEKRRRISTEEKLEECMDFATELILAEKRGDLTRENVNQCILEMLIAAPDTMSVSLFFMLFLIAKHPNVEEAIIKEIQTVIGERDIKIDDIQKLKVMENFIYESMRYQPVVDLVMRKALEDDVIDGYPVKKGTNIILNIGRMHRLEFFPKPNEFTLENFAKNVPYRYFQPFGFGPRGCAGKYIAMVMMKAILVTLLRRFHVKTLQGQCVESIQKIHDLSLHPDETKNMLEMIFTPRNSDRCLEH
human CYP2C9, CYP2C9 (gene 1559), sequence (P11712 whole entry, looked up): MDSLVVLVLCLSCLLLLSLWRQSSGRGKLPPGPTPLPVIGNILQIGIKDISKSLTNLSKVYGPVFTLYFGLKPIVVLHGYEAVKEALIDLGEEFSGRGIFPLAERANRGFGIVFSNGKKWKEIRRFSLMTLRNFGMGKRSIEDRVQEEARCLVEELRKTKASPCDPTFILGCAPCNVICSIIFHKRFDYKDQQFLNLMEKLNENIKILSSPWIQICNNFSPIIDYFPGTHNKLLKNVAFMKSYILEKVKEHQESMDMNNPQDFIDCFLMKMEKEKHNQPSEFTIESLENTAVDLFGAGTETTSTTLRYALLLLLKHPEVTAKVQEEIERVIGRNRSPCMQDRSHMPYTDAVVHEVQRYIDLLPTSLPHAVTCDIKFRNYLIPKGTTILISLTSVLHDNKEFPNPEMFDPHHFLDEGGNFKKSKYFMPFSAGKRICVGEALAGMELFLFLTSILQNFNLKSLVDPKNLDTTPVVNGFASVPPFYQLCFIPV
human CYP2A6, CYP2A6 (gene 1548), sequence (P11509 whole entry, looked up): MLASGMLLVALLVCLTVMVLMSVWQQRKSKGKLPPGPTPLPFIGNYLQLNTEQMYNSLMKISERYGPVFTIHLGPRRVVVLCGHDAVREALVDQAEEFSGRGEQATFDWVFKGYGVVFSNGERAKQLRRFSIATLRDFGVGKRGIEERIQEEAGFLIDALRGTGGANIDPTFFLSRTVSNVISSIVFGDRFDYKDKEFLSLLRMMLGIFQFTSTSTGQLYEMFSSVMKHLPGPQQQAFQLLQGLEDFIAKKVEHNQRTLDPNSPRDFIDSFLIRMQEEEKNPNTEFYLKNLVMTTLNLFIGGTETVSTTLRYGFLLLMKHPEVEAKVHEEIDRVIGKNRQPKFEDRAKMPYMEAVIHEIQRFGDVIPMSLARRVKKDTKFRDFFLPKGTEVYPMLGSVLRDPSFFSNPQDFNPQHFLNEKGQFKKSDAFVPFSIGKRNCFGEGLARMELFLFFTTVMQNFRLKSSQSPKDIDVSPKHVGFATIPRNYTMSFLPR

Consider `Cc1cccc([N+](=O)[O-])c1`, for which the outcome in assay [1], in assay [2], in assay [3], in assay [4], in assay [5] and in assay [6] was inactive.
With `O=S(=O)(O)C(F)(F)C(F)(F)C(F)(F)C(F)(F)F`, the result in assay [1], in [7], in [3], in assay [4] and in [5] was inactive.
For the molecule `CCCCCCOC(=O)c1ccccc1C(=O)OCCCCCC`, the AC50 is 32.6 µM (active) in assay [1], 35 µM (active) in assay [7], 29 µM (active) in assay [3] and 28.6 µM (active) in assay [4]. Also, the result in [2] and in assay [5] was inactive.
`O=C(NC(=O)c1c(F)cccc1F)Nc1cc(Cl)c(OC(F)(F)C(F)F)c(Cl)c1`: the result in assay [1], in [2], in [7], in assay [3], in assay [4] and in assay [5] was inactive.
For the molecule `Cc1cccc(C)c1N`, the outcome in assay [1], in assay [2], in [7], in [3], in assay [4] and in assay [5] was inactive. The call in assay [8] was inactive.
Regarding `Cc1cc(-c2ccc(N)c(C)c2)ccc1N`, the outcome in assay [1], in assay [2], in assay [3], in assay [5] and in assay [9] was inactive. The concentration at half-maximal activity (AC50) in assay [4] is 11.8 µM (active).
Turning to `N#Cc1ccc(N(CC(N)=O)CC(F)(F)F)cc1C(F)(F)F`, the outcome in [1], in assay [7], in [3] and in assay [4] was inactive.
Take `c1ccc(-c2ccccc2)cc1`: the result in assay [1], in [7], in [3], in assay [4] and in assay [5] was inactive.
With `CC(c1ccc(O)cc1)(c1ccc(O)cc1)c1ccc(O)cc1`, the AC50 in assay [1] was 13.9 µM (active); in [2] it was 33.8 µM (active); in assay [3] it was 20 µM (active); in assay [4], 21.6 µM (active); in [5] it was 15.7 µM (active); in assay [10], 1.73 µM (active).
With `O=C(O)C(F)(F)C(F)(F)C(F)(F)C(F)(F)C(F)(F)C(F)(F)C(F)(F)C(F)(F)C(F)(F)F`, the AC50 in assay [1] was 34.3 µM (active) and 54.9 µM (active) and 52.9 µM (active); in assay [2], 33.7 µM (active) and 54.9 µM (active) and 53.5 µM (active); in assay [3], 36.3 µM (active) and 49.4 µM (active) and 41.4 µM (active); in [4], 34.1 µM (active) and 46.2 µM (active) and 47.6 µM (active); in [5], 32 µM (active) and 53.5 µM (active) and 54.4 µM (active); in assay [11] it was 1.12 µM (active).
On to `O=C(NC(=O)c1cc(F)c(F)cc1Cl)Nc1cc(F)ccc1N1CCC(C(=O)O)CC1`, for which the outcome in assay [1], in assay [2], in [7], in assay [3], in [4] and in [5] was inactive.
Regarding `C[C@]12CCC(=O)C=C1CC[C@@H]1[C@@H]2CC[C@@]2(C)[C@H]1CC[C@]2(C)O`, the outcome in assay [1], in assay [2], in [7], in [3], in [4] and in [5] was inactive. Further, the concentration at half-maximal activity (AC50) in [10] is 9.15 µM (active); in assay [12] it was 5.45 µM (active); in assay [13], 3.82 µM (active) and 2.41 µM (active) and 2.57 µM (active).
On to `C1CC2OC2CC1C1CO1` (stereo unspecified), for which the outcome in assay [1], in [7], in [3], in [4] and in [5] was inactive.
Turning to `CCCCCCCCOC(=O)c1ccccc1C(=O)OCCCCCCCC`, the result in assay [1], in [2], in [3], in [4] and in [5] was inactive.
In the case of `CC#Cc1cc(C)nc(Nc2ccccc2)n1`, the result in [1], in [2], in assay [7], in assay [3] and in assay [5] was inactive. The AC50 in assay [4] was 28.3 µM (active); in [14], 617 nM (active); in [15], 1.96 µM (active).
As for `Cc1ccccc1CO[C@@H]1C[C@@]2(C(C)C)CC[C@]1(C)O2`, the result in assay [1], in [2], in assay [3], in [4] and in assay [5] was inactive.
As for `c1cc2ccc3cccc4ccc(c1)c2c34`, the outcome in [1], in assay [2], in [7], in assay [3], in [4] and in assay [5] was inactive.

The AC50 is the midpoint of the concentration-response curve, whichever way the signal moves.

Source of the values: PubChem BioAssay (EPA / NIEHS).
